HSF-1 act = HSF-1 activators, primary screen, NIH3T3-HGL cells, MG132 stress, luminescence, single point; activation, % at 9 µM; AID 504408, 2011; 1.7% of 300,000 active; NIH3T3-HGL HSF-1 luciferase reporter, 8 h; 100% = twice DMSO control signal;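 active = mean replicate activation of at least 50% with a set share of replicates each reaching 50%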;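 note: 0% = median of the neutral control wells and 100% = twice that signal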
HSF1 inhib = HSF1 inhibitors in luciferase reporter cells, primary screen, cell-based, NIH3T3, luminescence | 0.77% of 300,000 active | activity change, negative = inhibition, % at 7.5 µM (by protocol) | AID 2098, 2009 | NIH3T3-HGL HSE-luciferase, MG132-induced, luminescence 8 h; hits give low values;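 active = more than half of replicate wells show activity change below -50%, luminescence cut by over half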;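 note: luciferase reports HSF-1 transcriptional activity via heat shock element; 0% = median of DMSO wells and -100% = zero luminescence signal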
TWEAK-Fn14 inh = inhibitors of TWEAK-Fn14 signaling, primary screen, luciferase reporter cells, uHTS | TWEAK-stimulated Fn14 reporter cells, luciferase luminescence, 8 h | inhibition, % at 10 µM | 2% of 360,000 active | AID 1159606, 2016; in the data active = inhibition above about 50%
EBV LMP1 NFkB = EBV LMP1-driven NF-kappaB luciferase reporter inhibitors, primary screen, cell-based, luminescence, single point. 0.69% of 350,000 active. AID 504558, 2011. inhibition, % at 12.5 µM. LMP1-induced NF-kappaB luciferase reporter cells; in the data active = inhibition above about 41%;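 note: 0% = neutral control wells and 100% = reference inhibitor control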
LGR2 inh = inhibitors of bursicon-induced LGR2 CRE-luciferase signal, primary screen, cell-based, HEK293, CRE-luciferase reporter, bursicon stimulation | 0.35% of 380,000 active | inhibition, % at 9.99 µM | Drosophila bursicon receptor LGR2 (rickets) | bursicon-stimulated, 4 h;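 active = drop in luminescence signal, shown as inhibition above about 50% in the replicate tests, limit read from the data, passing the limit was not always enough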;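 note: agonist challenge used bursicon conditioned medium at about half maximal strength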
TROY NFkB inh = inhibitors of TROY-driven NF-kB signaling, primary screen, Q293 LMP1-TROYcd cells, NF-kB luciferase, uHTS | Q293 LMP1-TROYcd NF-kB luciferase reporter, 4 h | inhibition, % at 10 µM | 0.98% of 360,000 active | AID 1347056, 2019;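 active = compounds whose plate-normalised and pattern-corrected inhibition of the luciferase reporter signal at the single screening dose is 50% or more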
* marks the source's active call; other numbers are inactive results; nt = not tested or not shown. Hits are enriched below; roughly 3.6% of the tested compounds scored in any of these assays.

SMILES	HSF-1 act	HSF1 inhib	TWEAK-Fn14 inh	EBV LMP1 NFkB	LGR2 inh	TROY NFkB inh
c1ccc(-c2nnc(N3CCN(c4ccccn4)CC3)c3ccccc23)cc1	-15	-1	21	28	nt	26
Cc1ccc(O)c(-c2cc(C(F)(F)C(F)F)[nH]n2)c1	80*	50	24	-11	nt	nt
Cc1ccoc1C(=O)Nc1ccc2ccccc2c1	32	11	36	6	60*	1
NS(=O)(=O)c1cccc(NC(=O)CSc2nn(-c3ccccc3)c(=S)s2)c1	5	-11	34	6	10	9
CC(C)CSc1nnc2c(n1)[nH]c1ccccc12	59*	22	48	-5	nt	16
N#CCc1nc2ccccc2c(=O)[nH]1	65*	38	-19	-2	14	-20
COc1cccc(/C=N/NC(=O)c2ccc(=O)n(C)c2)c1OC	6	3	7	0	-20	5
COc1ccc(/C(O)=C2/C(=O)C(=O)N(Cc3ccco3)C2c2cccs2)cc1 (stereo unspecified)	22	21	-10	-1	nt	-37
COc1ccc(CNc2ccc3c(c2)nc(C)n3C)cc1	-33	-16	39	-14	-18	60*
CN1CCN(c2ccc(-c3cccc(NC(=O)COc4ccc(Cl)cc4Cl)c3)nn2)CC1	-60	-54*	63*	-18	-27	74*
OCc1cn(-c2ccccc2)nc1-c1ccc(-c2nn(-c3ccccc3)cc2CO)cc1	-24	-14	52*	-26	12	27
CCOC(=O)c1c(C)[nH]c(C(=O)COC(=O)CCSc2ccccc2)c1C	16	1	-47	-26	-77	5
O=C(Nc1cc(-c2ccccc2)nn1C1CCCCC1)c1ccc(Cl)cc1	nt	nt	14	-4	26	54*
Cc1ccc(C(=O)Nc2ncc(Cc3ccc(F)cc3)s2)o1	68*	29	25	-73	nt	-9
CNC(=O)C[C@@H]1CC[C@H]2[C@@H](COC[C@H](O)CN2C(=O)c2ccc3c(c2)OCO3)O1	nt	nt	nt	nt	26	nt
CC(=O)c1ccc(-n2c(C)c(C(C)=O)c3cc(O)ccc32)cc1	-7	-6	43	22	13	13
CC(=O)c1c(C)[nH]c(C(=O)OCCOc2ccccc2)c1C	29	8	-19	33	68*	62*
C=CCN1C(=O)S/C(=C/c2ccc(Sc3nc4ccccc4[nH]3)o2)C1=O	-35	-16	73*	20	-19	52*
O=C(c1cccnc1)N1CC2(C1)[C@H](c1ccccc1)[C@H](CO)N2CC1CC1	nt	nt	nt	nt	5	nt
CCOC(=O)Cn1nc(-c2ccc(Cl)cc2)cc1N	0	4	-10	-13	nt	3
COc1ccc(C(=S)Nc2ccc(N(C)C)cc2)cc1	60*	29	24	-38	nt	-33
CCOc1ccccc1NC(=O)Cn1c(=O)oc2cc(Cl)ccc21	-10	6	11	-6	0	-2
O=C(NC(=S)Nc1ccc(-c2ccccc2)cc1)c1ccccc1	nt	nt	-8	-11	-59	-31
C[C@@H]1CN([C@@H](C)CO)C(=O)c2cccc(NC(=O)c3ccc(-c4nccs4)cc3)c2O[C@@H]1CN(C)S(=O)(=O)c1ccc(F)cc1	nt	nt	nt	nt	17	nt
CC(=O)NC[C@H]1[C@@H](c2ccc(C3=CCCC3)cc2)[C@@H](CO)N1C(=O)CN(C)C	nt	nt	nt	nt	-2	nt
Cn1cccc1C(=O)NC(=O)COC(=O)C12CC3CC(CC(O)(C3)C1)C2	-69	-61*	44	-14	16	79*
C[C@H](CO)N1C[C@H](C)[C@H](CN(C)Cc2ccc(C(=O)Nc3ccccc3N)cc2)OCCCC[C@H](C)Oc2ccc(NC(=O)C3CCCCC3)cc2C1=O	nt	nt	nt	nt	-34	nt
